The panel holds about 79,000 compounds, 15% with a hit somewhere; the sample as a whole holds those more often. Calls of active or inactive are those of the source. No stated cut-off is given here; in the data, active means growth inhibition above about 70%; inactive means the rest.
Tests used:
[1] = NCI Yeast Anticancer Drug Screen. Data for the rad50 strain (AID 155);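 further: 0% = growth of vehicle-only cultures of the same strain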; details: S. cerevisiae rad50 strain growth inhibition; at 50.0 µM; stronger effect = higher value
Outline: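 Cells are treated with compound, grown, and their growth is then scored against vehicle-only cultures of the same repair-deficient yeast strain.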

[2] = NCI Yeast Anticancer Drug Screen. Data for the mec2-1 strain (AID 157); details: S. cerevisiae mec2-1 strain, at 50.0 µM, stronger effect = higher value
Outline: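 Growth inhibition is read against vehicle-treated controls after compound exposure of the mec2-1 yeast strain, which is defective in DNA damage repair or cell cycle control.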

[3] = NCI Yeast Anticancer Drug Screen. Data for the sgs1 mgt1 strain (AID 161);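 further: 0% = growth of cultures given vehicle only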; details: S. cerevisiae sgs1 mgt1 strain, at 50.0 µM, stronger effect = higher value
Outline: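 This yeast growth screen uses a strain with defined DNA-repair lesions; compound-treated growth is compared with vehicle-treated growth.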

[4] = NCI Yeast Anticancer Drug Screen. Data for the cln2 rad14 strain (AID 165);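 further: 0% = growth equal to vehicle treated cultures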; details: S. cerevisiae cln2 rad14 strain, at 50.0 µM, stronger effect = higher value
Outline: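 Growth inhibition, relative to vehicle-treated controls, is the read-out. The test organism is a yeast strain with defined genetic alterations, cln2 rad14.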

[5] = NCI Yeast Anticancer Drug Screen. Data for the bub3 strain (AID 167); details: S. cerevisiae bub3 mutant strain, at 50.0 µM, stronger effect = higher value
Outline: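 Part of a panel of yeast mutants defective in DNA damage repair or cell cycle regulation. Each strain is grown with compound, and inhibition is calculated relative to solvent-treated cultures.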

[6] = NCI Yeast Anticancer Drug Screen. Data for the mlh1 rad18 strain (AID 175); details: S. cerevisiae mlh1 rad18 strain growth inhibition; at 50.0 µM; stronger effect = higher value
Outline: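 Cells of a genetically altered yeast strain, deficient in DNA damage repair, were treated with compound. Their growth was then compared with that of vehicle-treated cultures to give inhibition.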

Measured: growth inhibition

[O-][n+]1ccccc1Cl
inactive: [1] 8.05% | [2] 9.9% | [3] 10.2% | [4] -14.4% | [5] 6.85% | [6] 16.4%

CC(C)NC(=O)c1ccc(CBr)cc1
inactive: [1] 0.8% | [2] 9.05% | [3] -10.1% | [4] 9.8% | [5] 10.4% | [6] 14.3%

O=C1OC(C2OC(=O)C(=O)C2C(=O)c2ccccc2Cl)C(C(=O)c2ccccc2Cl)C1=O (stereo unspecified)
inactive: [1] 58.4% | [2] 23.9% | [3] 49.5% | [4] 19.1% | [5] 7.15% | [6] 53.5%

CC1CCC2C(C)C3C(CC4C5CC=C6CC(O)CCC6(C)C5CCC43C=O)N2C1 (stereo unspecified)
inactive: [1] 30.3% | [2] 19.9% | [3] 24.9% | [4] 16.6% | [5] 3.9% | [6] 19.4%

[Cl][Pt+2][Cl].[NH-]c1cccc(C(F)(F)F)c1.[NH-]c1cccc(C(F)(F)F)c1
inactive: [1] 2.1% | [2] 12.2% | [3] -6.35% | [4] 7.05% | [5] -22.8% | [6] -11.9%

CC(O)(C(=O)O)c1ccccc1O (stereo unspecified)
inactive: [1] -1.1% | [2] 1.7% | [3] 2.05% | [4] 3.3% | [5] 6.1% | [6] 6.75%

O=C(O)CSc1nc2ccc(N3C(=O)C4C5C=CC(C5)C4C3=O)cc2s1 (stereo unspecified)
inactive: [1] 29.4% | [2] -2.65% | [3] -2.5% | [4] 11.3% | [5] -2.5% | [6] 6.15%

CCCCCCCC#CC1(CCCC)Sc2ccccc2N1C (stereo unspecified)
inactive: [1] 15.3% | [2] 6.15% | [3] 0.75% | [4] 8.05% | [5] 6.35% | [6] 19.8%

COC(=O)CC1=CCCc2ccccc21
inactive: [1] -3.95% | [2] 1.55% | [3] -2.85% | [4] 7% | [5] 0.35% | [6] -22.2%

COc1cc(C=C2C(=O)NC(=O)NC2=O)ccc1OCc1ccccc1
inactive: [1] -0.15% | [2] -1.5% | [3] -1.1% | [4] 3.3% | [5] -22.3% | [6] -42.6%

CC1=Cc2cc3[n-]c(cc4nc(cc5[n-]c(cc1n2)c(C)c5CCC(=O)O)C(CCC(=O)O)=C4C)cc3C.[Cu+2]
inactive: [1] 0.9% | [2] -0.9% | [3] 10.3% | [4] -49.5% | [5] 15.2% | [6] -0.5%

N#C/C(=N\N=C(/C#N)c1ccc(Cl)cc1)c1ccc(Cl)cc1
inactive: [1] -5.8% | [2] -1.85% | [3] -5.5% | [4] -6.4% | [5] -4.25% | [6] -5.15%

O=C(Nc1ccc(F)cc1)C(=O)C(C1OC(=O)c2ccccc21)[N+](=O)[O-] (stereo unspecified)
inactive: [1] 14.9% | [2] 6.15% | [3] 8.7% | [4] 14.1% | [5] 10.8% | [6] 15.8%

OC1CC/C=C\CC/C=C/CCC1O (stereo unspecified)
inactive: [1] -5.75% | [2] 6.45% | [3] 0.5% | [4] 24.1% | [5] 3.8% | [6] 0.55%

O=[N+]([O-])c1sc2ccccc2c1Br
active: [1] 98% | [2] 98.7% | [3] 98.8% | [4] 99% | [5] 99.1% | [6] 98.7%

O=Cc1c2cnc(c1O)CSCCCCSC2
inactive: [1] -9.2% | [2] -3.8% | [3] -10.8% | [4] -45.2% | [5] -16.4% | [6] -1.8%

O=C(CC(C(=O)c1ccsc1)c1cccs1)c1ccsc1 (stereo unspecified)
inactive: [1] -11.2% | [2] -19.2% | [3] 18.6% | [4] 24.5% | [5] 28.9% | [6] 3%

CCN1CC(O)Cc2ccccc21 (stereo unspecified)
inactive: [1] -3.55% | [2] 8.55% | [3] 11.2% | [4] 1.4% | [5] -8.35% | [6] -3.5%

CO[C@@H]1O[C@H](C(=O)c2ccccc2)[C@H]2OC(C)(C)O[C@@H]12
inactive: [1] -5% | [2] -10.7% | [3] 28.3% | [4] 8.7% | [5] 19.1% | [6] 16.3%

N#CC1C(=O)NC(=O)C(C#N)C12CCCC2 (stereo unspecified)
inactive: [1] -3.65% | [2] -9.2% | [3] 5.25% | [4] -22.2% | [5] 10.9% | [6] 10.7%

Clc1nc(Cl)c2ncnc(Cl)c2n1
inactive: [1] -34.5% | [2] 16.1% | [3] -23.2% | [4] -11.4% | [5] -3.7% | [6] -5.7%

CCn1cc(C(=O)CCP(=O)(OC)OC)c2ccccc21
inactive: [1] 7.5% | [2] -22.2% | [3] 3.6% | [4] -12.8% | [5] 5.15% | [6] -0.25%

O=C(c1ccc(CSc2ccc(Cl)cc2)o1)N1CCOCC1
inactive: [1] 23.9% | [2] 12% | [3] 45.5% | [4] 24.2% | [5] 32.6% | [6] 26.6%

O=C1NC(N2CCOCC2)=N/C1=C\c1ccccc1
inactive: [1] 8% | [2] 11.2% | [3] -9.8% | [4] -3.65% | [5] -1.2% | [6] -15.3%

Cc1ccc(N=C(c2ccccc2)c2ccc([N+](=O)[O-])cc2)cc1
inactive: [1] -16.6% | [2] -7.05% | [3] -21.7% | [4] -26.9% | [5] 21.4% | [6] -11.8%

CCCCOc1ccc(C=Nc2ccc(C)cc2)cc1
inactive: [1] -6.15% | [2] -6.2% | [3] -2.45% | [4] -8.5% | [5] 7.3% | [6] -20.7%

NC(C(=O)O)C1C=CCCC1 (stereo unspecified)
inactive: [1] -25.4% | [2] -3.4% | [3] -30.8% | [4] -57.3% | [5] -27.2% | [6] 6.85%

CC(=O)Nc1cc(C)c(C)cc1NC(C)=O
inactive: [1] -23.9% | [2] -16.6% | [3] -8.35% | [4] -21.8% | [5] -5.1% | [6] -7.4%

COc1cc(O)c(OC)c(O)c1C(C)=O
inactive: [1] -3.5% | [2] -11.2% | [3] -17.4% | [4] -19.7% | [5] 2.25% | [6] -0.65%

O=C1O[C@@H](c2ccc3c(c2)OCO3)C2C(=O)O[C@@H](c3ccc4c(c3)OCO4)C12 (stereo partly specified)
inactive: [1] 13.5% | [2] 8.95% | [3] -8.15% | [4] 19.4% | [5] 2.6% | [6] 21.7%

CCCCCC(CSCC)C(=O)/C=C/c1ccccc1 (stereo unspecified)
inactive: [1] 8.3% | [2] 1.4% | [3] -7% | [4] -1.55% | [5] 18.6% | [6] 5.6%

CCOC(=O)c1c(/N=C/c2ccc(N(C)C)cc2)sc2c1CCCC2
inactive: [1] 14.2% | [2] 13.8% | [3] 17.3% | [4] 23.6% | [5] 17.8% | [6] 5.85%

CC(=O)NCc1cc(C)c(CBr)cc1CBr
inactive: [1] -1.95% | [2] -10.8% | [3] -3.6% | [4] 7.2% | [5] 7.1% | [6] 10.1%

O=C(O)CCSc1ccccc1
inactive: [1] 25.2% | [2] -23.4% | [3] -13.8% | [4] -73% | [5] -3.45% | [6] 20.1%

O=C1CN(Cc2ccc(Cl)cc2)CC(=O)N2CCCN12
inactive: [1] 20.8% | [2] 8% | [3] 19.7% | [4] 18.2% | [5] 10.8% | [6] 16.4%

CC(=O)N(C)c1ccc(NC(=O)/C=C/c2ccccc2)cc1
inactive: [1] 0.15% | [2] 4.25% | [3] 15.7% | [4] -9.85% | [5] 28.1% | [6] 17.1%

CC(/C=C/C(=O)c1ccccc1)=C\C=N\N(C)c1ccccc1
inactive: [1] 17.2% | [2] 2.8% | [3] -1.05% | [4] -40.8% | [5] 4.95% | [6] 1.5%

CCN(CC)C(=O)C1CC=CCC1C(=O)O (stereo unspecified)
inactive: [1] 41.3% | [2] 19.3% | [3] 23.9% | [4] -38.5% | [5] 1.85% | [6] 30.1%

CN(C)c1ccc(/C=C2\Cc3ccccc3C2=O)cc1Br
inactive: [1] 19.6% | [2] -8% | [3] 1.45% | [4] 0.95% | [5] -8.55% | [6] 12.4%

CCCCC(CC)C1OCCS1 (stereo unspecified)
inactive: [1] 5.95% | [2] -24.4% | [3] -4.3% | [4] 1.9% | [5] -17% | [6] -10%

CC1(C)OC(=O)ON(Cc2ccccc2)C1=O
inactive: [1] -4.45% | [2] -2.85% | [3] 2.2% | [4] 2.35% | [5] 3.3% | [6] -13.4%
